PubChem BioAssay (EPA / NIEHS)
Activity calls are given as the source filed them. Rule for the calls: active = hit-call score of the fitted dose curve at least 0.9, where 1 is the maximum; inactive = score below 0.9.

Experiments:
[1] = read-out: TIMP metallopeptidase inhibitor 2 (TIMP2), TIMP2 (gene 7077); assay: BSK_KF3CT_TIMP2: BioMAP Diversity Plus: KF3CT Assay for TIMP metallopeptidase inhibitor 2 (TIMP2) Biomarker Activity (AID 2283071); settings: primary human keratinocytes with fibroblasts; actives raise or lower the signal
Summary of the method: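 Measurements come from ELISA detection of TIMP-2 at 24 hours in a dosed human keratinocyte and foreskin fibroblast co-culture. DMSO serves as negative control and baseline.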

[2] = read-out: Transforming growth factor beta 1 (TGFb1), TGFB1 (gene 7040); assay: BSK_KF3CT_TGFb1: BioMAP Diversity Plus: KF3CT Assay for Transforming growth factor beta 1 (TGFb1) Biomarker Activity (AID 2283072); settings: primary human keratinocytes with fibroblasts; actives raise or lower the signal
Summary of the method: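 TGF-b1 ELISA on a 24 h dosed co-culture of human keratinocytes and foreskin fibroblasts; cytotoxicity tracked in parallel cultures by SRB staining.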

[3] = read-out: Matrix Metallopeptidase 9 (MMP9), MMP9 (gene 4318); assay: BSK_KF3CT_MMP9: BioMAP Diversity Plus: KF3CT Assay for Matrix Metallopeptidase 9 (MMP9) Biomarker Activity (AID 2283074); settings: primary human keratinocytes with fibroblasts; actives raise or lower the signal
Summary of the method: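 MMP-9 quantified by ELISA after 24 h chemical treatment of primary human skin keratinocyte/fibroblast co-cultures; gain or loss fitted against DMSO, with parallel SRB staining (0.1% SRB, 560 nm) for overt cytotoxicity.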

[4] = read-out: urokinase plasminogen activator (uPA), PLAU (gene 5328); assay: BSK_KF3CT_uPA: BioMAP Diversity Plus: KF3CT Assay for urokinase plasminogen activator (uPA) Biomarker Activity (AID 2283075); settings: primary human keratinocytes with fibroblasts; actives raise or lower the signal
Summary of the method: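 ELISA read-out of uPA 24 h after dosing human skin keratinocytes co-cultured with foreskin fibroblasts. Signal change fitted both ways relative to DMSO; sulforhodamine B on parallel cultures marks overt cytotoxicity.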

[5] = read-out: CD40, CD40 (gene 958); assay: BSK_LPS_CD40: BioMAP Diversity Plus: LPS Assay for CD40 Biomarker Activity (AID 2283076); settings: primary human HUVEC with PBMC; actives raise or lower the signal
Summary of the method: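 ELISA readout of CD40 in HUVEC/PBMC co-culture (BSK_LPS system), 24 h post-dosing; bidirectional curve fit, DMSO baseline; parallel SRB total-protein staining for cytotoxicity.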

[6] = read-out: E-selectin (Homo sapiens) (UniProt P16581); assay: BSK_LPS_Eselectin: BioMAP Diversity Plus: LPS Assay for Eselectin Biomarker Activity (AID 2283077); settings: primary human HUVEC with PBMC; actives raise or lower the signal
Summary of the method: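 ELISA readout of E-selectin, 24 h post-dose, HUVEC + PBMC co-culture (LPS system). Gain or loss of signal vs DMSO baseline, bidirectional fit.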

[7] = read-out: Interleukin-8 (IL8), CXCL8 (gene 3576); assay: BSK_LPS_IL8: BioMAP Diversity Plus: LPS Assay for Interleukin-8 (IL8) Biomarker Activity (AID 2283078); settings: primary human HUVEC with PBMC; actives raise or lower the signal
Summary of the method: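 HUVEC + PBMC co-culture, LPS-activated; test chemicals dosed, IL-8 read by ELISA at 24 h. Bidirectional curve fit vs DMSO baseline (gain or loss of signal).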

[8] = BSK_LPS_SRB: Viability Assessment in the BioMAP Diversity Plus: LPS Assay (AID 2283079); settings: primary human HUVEC with PBMC;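 note: total protein by sulforhodamine B absorbance as a cytotoxicity measure; measured one day after compound addition; fitted in both directions against DMSO so loss or gain of signal counts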
Summary of the method: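 HUVEC + PBMC co-culture, LPS-stimulated; compound 24 h. 10% TCA fix, 0.1% SRB stain, A560. Bidirectional fit vs DMSO.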

[9] = read-out: Interleukin-1 alpha (IL1a), IL1A (gene 3552); assay: BSK_LPS_IL1a: BioMAP Diversity Plus: LPS Assay for Interleukin-1 alpha (IL1a) Biomarker Activity (AID 2283080); settings: primary human HUVEC with PBMC; actives raise or lower the signal
Summary of the method: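 HUVEC/PBMC co-culture, LPS system; 24 h after dosing; IL-1a by ELISA; gain or loss of signal fitted bidirectionally vs DMSO baseline.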

[10] = read-out: Monocyte Chemoattractant Protein-1 (MCP1), CCL2 (gene 6347); assay: BSK_LPS_MCP1: BioMAP Diversity Plus: LPS Assay for Monocyte Chemoattractant Protein-1 (MCP1) Biomarker Activity (AID 2283081); settings: primary human HUVEC with PBMC; actives raise or lower the signal;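 for AC50: secreted MCP-1 protein quantified by ELISA in culture supernatant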
Summary of the method: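 ELISA read-out of MCP-1 after 24 h chemical dosing of a human umbilical vein endothelial cell/peripheral blood mononuclear cell co-culture stimulated with LPS. Gain or loss of signal fitted relative to DMSO controls.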

[11] = BSK_LPS_PGE2: BioMAP Diversity Plus: LPS Assay for Prostaglandin E2 (PGE2) Biomarker Activity (AID 2283082); settings: primary human HUVEC with PBMC; actives raise or lower the signal;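 for AC50: secreted prostaglandin E2 measured by ELISA in LPS-stimulated co-culture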
Summary of the method: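 Primary human endothelial cells and blood mononuclear cells, co-cultured with LPS, receive test chemical; PGE2 ELISA follows at 24 h, with SRB-stained parallel cultures flagging cytotoxicity.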

[12] = read-out: Macrophage colony-stimulating factor (MCSF), CSF1 (gene 1435); assay: BSK_LPS_MCSF: BioMAP Diversity Plus: LPS Assay for Macrophage colony-stimulating factor (MCSF) Biomarker Activity (AID 2283083); settings: primary human HUVEC with PBMC; actives raise or lower the signal
Summary of the method: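 HUVEC + PBMC co-culture (human primary), 24 h post-dose; M-CSF by ELISA; gain/loss of signal fitted bidirectionally vs DMSO baseline.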

[13] = read-out: Tumor necrosis factor (Homo sapiens) (UniProt P01375); assay: BSK_LPS_TNFa: BioMAP Diversity Plus: LPS Assay for Tumour Necrosis Factor alpha (TNFa) Biomarker Activity (AID 2283085); settings: primary human HUVEC with PBMC; actives raise or lower the signal;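 for AC50: TNFa protein level quantified by ELISA in the co-culture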
Summary of the method: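 ELISA-based TNFa endpoint in a human endothelial–PBMC co-culture sampled 24 h post-exposure. Curves were fitted in both directions using DMSO as baseline of activity.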

[14] = read-out: Vascular cell adhesion molecule 1 (VCAM1), VCAM1 (gene 7412); assay: BSK_LPS_VCAM1: BioMAP Diversity Plus: LPS Assay for Vascular cell adhesion molecule 1 (VCAM1) Biomarker Activity (AID 2283086); settings: primary human HUVEC with PBMC; actives raise or lower the signal
Summary of the method: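 Measured by ELISA: VCAM-1 in LPS-activated HUVEC/PBMC co-cultures 24 h after treatment. Values reflect bidirectional fitting with DMSO as baseline.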

[15] = read-out: CD38, CD38 (gene 952); assay: BSK_SAg_CD38: BioMAP Diversity Plus: SAg Assay for CD38 Biomarker Activity (AID 2283087); settings: primary human HUVEC with PBMC; actives raise or lower the signal
Summary of the method: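 Measures CD38 on a human endothelial/PBMC co-culture driven by SEB and TSST-1, 24 h after compound exposure, using ELISA with fluorescence detection; DMSO defines baseline for bidirectional curve fitting.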

[16] = read-out: CD40, CD40 (gene 958); assay: BSK_SAg_CD40: BioMAP Diversity Plus: SAg Assay for CD40 Biomarker Activity (AID 2283088); settings: primary human HUVEC with PBMC; actives raise or lower the signal
Summary of the method: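 HUVEC/PBMC co-culture, 24 h post-dose; CD40 by ELISA, fluorescence intensity; bidirectional fit vs DMSO negative control.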

[17] = read-out: CD69, CD69 (gene 969); assay: BSK_SAg_CD69: BioMAP Diversity Plus: SAg Assay for CD69 Biomarker Activity (AID 2283089); settings: primary human HUVEC with PBMC; actives raise or lower the signal;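 for AC50: cell surface CD69 protein quantified by ELISA with fluorescence detection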
Summary of the method: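 HUVEC co-cultured with PBMC were dosed with chemical, and CD69 was measured by ELISA with fluorescence read-out 24 h later. Bidirectional curve fitting used DMSO as negative control and activity baseline.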

[18] = read-out: C-C motif chemokine 2 (Homo sapiens) (UniProt P13500); assay: BSK_KF3CT_MCP1: BioMAP Diversity Plus: KF3CT Assay for Monocyte Chemoattractant Protein 1 (MCP1/CCL2) Biomarker Activity (AID 2283073); settings: primary human keratinocytes with fibroblasts; actives raise or lower the signal
Summary of the method: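 KF3CT skin co-culture (keratinocytes/foreskin fibroblasts), 24 h post-dose; MCP-1 by ELISA; gain/loss of signal fit bidirectionally vs DMSO baseline.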

[19] = read-out: Monocyte Chemoattractant Protein-1 (MCP1), CCL2 (gene 6347); assay: BSK_SAg_MCP1: BioMAP Diversity Plus: SAg Assay for Monocyte Chemoattractant Protein-1 (MCP1) Biomarker Activity (AID 2283090); settings: primary human HUVEC with PBMC; actives raise or lower the signal
Summary of the method: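 Values derive from bidirectional fitting of ELISA-measured MCP1 against DMSO controls. Readings were taken 24 h after dosing human vascular endothelial cells co-cultured with peripheral blood mononuclear cells under superantigen stimulation.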

Sequence of Tumor necrosis factor (Homo sapiens) (P01375 whole entry, looked up): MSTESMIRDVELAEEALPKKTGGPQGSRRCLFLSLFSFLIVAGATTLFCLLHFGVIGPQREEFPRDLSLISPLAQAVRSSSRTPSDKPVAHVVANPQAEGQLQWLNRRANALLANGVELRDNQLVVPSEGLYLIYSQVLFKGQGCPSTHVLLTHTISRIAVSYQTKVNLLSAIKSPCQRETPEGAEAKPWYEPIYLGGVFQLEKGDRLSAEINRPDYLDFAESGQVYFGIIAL
Sequence of E-selectin (Homo sapiens) (P16581 whole entry, looked up): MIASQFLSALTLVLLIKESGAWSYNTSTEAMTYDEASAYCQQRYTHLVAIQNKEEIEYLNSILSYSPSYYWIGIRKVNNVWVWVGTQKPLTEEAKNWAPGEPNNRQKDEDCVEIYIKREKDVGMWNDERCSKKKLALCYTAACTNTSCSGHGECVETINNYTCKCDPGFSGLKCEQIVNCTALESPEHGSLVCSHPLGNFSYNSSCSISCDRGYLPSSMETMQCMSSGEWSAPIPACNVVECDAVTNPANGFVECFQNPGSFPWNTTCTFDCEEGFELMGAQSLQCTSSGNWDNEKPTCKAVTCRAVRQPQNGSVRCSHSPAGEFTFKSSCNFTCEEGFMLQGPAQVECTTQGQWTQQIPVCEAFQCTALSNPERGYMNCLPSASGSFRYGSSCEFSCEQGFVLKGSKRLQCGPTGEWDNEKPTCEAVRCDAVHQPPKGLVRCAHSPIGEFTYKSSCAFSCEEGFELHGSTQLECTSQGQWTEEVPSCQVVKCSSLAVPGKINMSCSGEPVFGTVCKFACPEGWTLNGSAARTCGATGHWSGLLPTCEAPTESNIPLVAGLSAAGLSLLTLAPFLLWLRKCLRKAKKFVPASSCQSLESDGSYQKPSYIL

**Q.** What does the source list for CCCCOC(=O)c1ccccc1C(=O)OCc1ccccc1?
**A.** outcome [1]: inactive; outcome [2]: inactive; outcome [3]: inactive; outcome [4]: inactive; outcome [5]: inactive; outcome [6]: inactive; outcome [7]: inactive; outcome [8]: inactive; outcome [9]: inactive; outcome [10]: inactive; AC50 [11]: 8.72 µM (active); outcome [12]: inactive; outcome [13]: inactive; AC50 [14]: 10.7 µM (active); outcome [15]: inactive; outcome [16]: inactive; outcome [17]: inactive

**Q.** Which AC50 [1] does the source give for CCCCCCCCn1sccc1=O here?
**A.** 11.2 µM (active)

**Q.** What about the AC50 [2] of the same compound?
**A.** 9.71 µM (active)

**Q.** What about the AC50 [4] of the same compound?
**A.** 11.2 µM (active)

**Q.** And the AC50 [5]?
**A.** 5.76 µM (active)

**Q.** What about the AC50 [6] of the same compound?
**A.** 9.25 µM (active)

**Q.** And the AC50 [7]?
**A.** 9.78 µM (active)

**Q.** What about the AC50 [8] of the same compound?
**A.** 20.8 µM (active)

**Q.** And the AC50 [9]?
**A.** 4.97 µM (active)

**Q.** What about the AC50 [10] of the same compound?
**A.** 6.88 µM (active)

**Q.** What about the AC50 [11] of the same compound?
**A.** 0.857 µM (active)

**Q.** And the AC50 [12]?
**A.** 7.58 µM (active)

**Q.** What about the AC50 [13] of the same compound?
**A.** 1.04 µM (active)

**Q.** And the AC50 [14]?
**A.** 6.97 µM (active)

**Q.** What about the AC50 [15] of the same compound?
**A.** 7.73 µM (active)

**Q.** And the AC50 [16]?
**A.** 10.2 µM (active)

**Q.** What about the AC50 [17] of the same compound?
**A.** 10.7 µM (active)

**Q.** Which results are given for c1ccc(NNc2ccccc2)cc1?
**A.** outcome [2]: inactive; outcome [18]: inactive; outcome [3]: inactive; outcome [4]: inactive; outcome [5]: inactive; outcome [6]: inactive; outcome [7]: inactive; outcome [8]: inactive; outcome [9]: inactive; outcome [10]: inactive; AC50 [11]: 10.6 µM (active); outcome [12]: inactive; outcome [13]: inactive; outcome [14]: inactive; outcome [15]: inactive; outcome [16]: inactive; outcome [17]: inactive; outcome [19]: inactive

**Q.** Which outcome [2] does the source give for OCCCl here?
**A.** inactive

**Q.** And the outcome [18]?
**A.** inactive

**Q.** And the outcome [3]?
**A.** inactive

**Q.** What about the outcome [4] of the same compound?
**A.** inactive

**Q.** And the outcome [5]?
**A.** inactive

**Q.** What about the outcome [6] of the same compound?
**A.** inactive

**Q.** What about the outcome [7] of the same compound?
**A.** inactive

**Q.** And the outcome [8]?
**A.** inactive

**Q.** What about the outcome [9] of the same compound?
**A.** inactive

**Q.** And the outcome [10]?
**A.** inactive

**Q.** What about the outcome [11] of the same compound?
**A.** inactive

**Q.** What about the outcome [12] of the same compound?
**A.** inactive

**Q.** What about the outcome [13] of the same compound?
**A.** inactive

**Q.** What about the outcome [14] of the same compound?
**A.** inactive

**Q.** What about the outcome [15] of the same compound?
**A.** inactive

**Q.** And the outcome [16]?
**A.** inactive

**Q.** And the outcome [17]?
**A.** inactive
